PubChem BioAssay (EPA / NIEHS)
The source made the active and inactive calls. Rule for the calls: active = hit-call score of the fitted dose curve at least 0.9, where 1 is the maximum; inactive = score below 0.9.

How the values were obtained:
Details in all cases: mRNA level, 48 h; actives raise or lower the signal
[1] = read-out: Heat shock 70 kDa protein 1 (HSPA1A), gene 3303; assay: LTEA_HepaRG_HSPA1A: Life Technologies and Expression Analysis (LTEA) Assay for Heat shock 70 kDa protein 1 (HSPA1A) using HepaRG (AID 2283502)
Summary of the method: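 Cells were plated and cultured for 48 h, then switched to serum-free induction medium. Chemicals were added at eight half-log concentrations up to 100 uM for 48 h. RNA was then isolated and HSPA1A measured by qRT-PCR with bidirectional curve fitting against DMSO.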

[2] = read-out: Hypoxia-inducible factor 1-alpha (Homo sapiens) (UniProt Q16665); assay: LTEA_HepaRG_HIF1A: Life Technologies and Expression Analysis (LTEA) Assay for Hypoxia-inducible factor 1 (HIF1A) Trancription factor using HepaRG (AID 2283503)
Summary of the method: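 HIF1A transcript level read by qRT-PCR (ACTB, GAPDH, POLR2A normalization) after 48 h chemical exposure of HepaRG cultures. Eight half-log concentrations, top 100 uM, 0.5% DMSO vehicle, duplicates; bidirectional curve fit against DMSO baseline.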

[3] = read-out: 3-Hydroxy-3-Methylglutaryl-CoA Synthase 2 (HMGCS2), HMGCS2 (gene 3158); assay: LTEA_HepaRG_HMGCS2: Life Technologies and Expression Analysis (LTEA) Assay for 3-Hydroxy-3-Methylglutaryl-CoA Synthase 2 (HMGCS2) using HepaRG (AID 2283504)
Summary of the method: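 Differentiated human HepaRG cells were exposed in duplicate for 48 h in serum-free induction medium to eight concentrations (top 100 uM, half-log steps, 0.5% DMSO). HMGCS2 mRNA was quantified by TaqMan qRT-PCR, normalised to ACTB, GAPDH and POLR2A, then fitted bidirectionally against DMSO.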

HGF (gene 3082) = assay: LTEA_HepaRG_HGF: Life Technologies and Expression Analysis (LTEA) Assay for Hepatocyte Growth Facto (HGF) using HepaRG (AID 2283505)
Summary of the method: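 Differentiated human HepaRG cells in serum-free induction medium were exposed in duplicate for 48 h to eight concentrations (top 100 uM, half-log steps, 0.5% DMSO). HGF mRNA was quantified by qRT-PCR, normalized to ACTB, GAPDH and POLR2A.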

[4] = read-out: Insulin Like Growth Factor 1 (IGF1), IGF1 (gene 3479); assay: LTEA_HepaRG_IGF1: Life Technologies and Expression Analysis (LTEA) Assay for Insulin Like Growth Factor 1 (IGF1) using HepaRG (AID 2283506)
Summary of the method: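 Cells are thawed, plated and cultured 48 h, then exposed in duplicate to chemical (highest 100 uM, half-log steps, 0.5% DMSO) for another 48 h. Total RNA is analysed by Fluidigm qRT-PCR for IGF1 expression relative to vehicle.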

[5] = read-out: Intercellular Adhesion Molecule 1 (ICAM1), ICAM1 (gene 3383); assay: LTEA_HepaRG_ICAM1: Life Technologies and Expression Analysis (LTEA) Assay for Intercellular Adhesion Molecule 1 (ICAM1) using HepaRG (AID 2283507)
Summary of the method: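 Differentiated HepaRG cells in serum-free induction medium were exposed in duplicate for 48 h to eight half-log concentrations up to 100 uM in 0.5% DMSO. Transcript levels were measured by qRT-PCR normalized to ACTB, GAPDH and POLR2A; bidirectional fits relative to DMSO.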

[6] = read-out: Interleukin 6 (IL6), IL6 (gene 3569); assay: LTEA_HepaRG_IL6: Life Technologies and Expression Analysis (LTEA) Assay for Interleukin 6 (IL6) using HepaRG (AID 2283509)
Summary of the method: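 qRT-PCR read-out of IL6 transcript, normalized to three housekeeping genes, after 48 h chemical exposure of HepaRG cells; 8-point half-log series, top 100 uM, 0.5% DMSO vehicle. Bidirectional curve fitting against DMSO baseline.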

[7] = read-out: Interleukin 6 Receptor (IL6R), IL6R (gene 3570); assay: LTEA_HepaRG_IL6R: Life Technologies and Expression Analysis (LTEA) Assay for Interleukin 6 Receptor (IL6R) using HepaRG (AID 2283510);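 for AC50: TaqMan qRT-PCR signal normalized to ACTB GAPDH and POLR2A housekeeping genes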
Summary of the method: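 Cells were thawed, plated and cultured 48 h, then medium was changed to serum-free induction medium. Chemicals were added in duplicate (100 uM top, half-log steps, 0.5% DMSO) for 48 h. Lysates were analyzed by qRT-PCR for IL6R expression.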

[8] = read-out: Potassium channel subfamily K member 1 (KCNK1), KCNK1 (gene 3775); assay: LTEA_HepaRG_KCNK1: Life Technologies and Expression Analysis (LTEA) Assay for Potassium channel subfamily K member 1 (KCNK1) using HepaRG (AID 2283511)
Summary of the method: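 HepaRG, 48 h exposure, 8-pt half-log series top 100 uM, 0.5% DMSO vehicle, duplicates. Readout: KCNK1 transcript by qRT-PCR (Fluidigm array), housekeeping-normalized; bidirectional curve fit relative to DMSO baseline.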

[9] = read-out: Keratin 19 (KRT19), KRT19 (gene 3880); assay: LTEA_HepaRG_KRT19: Life Technologies and Expression Analysis (LTEA) Assay for Keratin 19 (KRT19) using HepaRG (AID 2283512)
Summary of the method: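 Differentiated human HepaRG cells, plated 48 h, were exposed in duplicate for 48 h in serum-free induction medium to eight half-log concentrations up to 100 uM in 0.5% DMSO. KRT19 mRNA was quantified by qRT-PCR, normalized to ACTB, GAPDH and POLR2A, and fitted bidirectionally versus DMSO.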

[10] = read-out: JUN Transcription Factor, JUN (gene 3725); assay: LTEA_HepaRG_JUN: Life Technologies and Expression Analysis (LTEA) Assay for JUN Transcription Factor using HepaRG (AID 2283513)
Summary of the method: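 Read-out is JUN transcript level by TaqMan qRT-PCR, normalized to ACTB, GAPDH and POLR2A, after 48 h chemical treatment of HepaRG cells. Concentration-response spanned eight half-log points up to 100 uM in 0.5% DMSO.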

[11] = read-out: Lipase C (LIPC), LIPC (gene 3990); assay: LTEA_HepaRG_LIPC: Life Technologies and Expression Analysis (LTEA) Assay for Lipase C (LIPC) using HepaRG (AID 2283514)
Summary of the method: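 HepaRG, 48 h exposure, 8-pt half-log series from 100 uM in 0.5% DMSO, duplicates. Readout: LIPC mRNA by Fluidigm qRT-PCR, housekeeping-normalized (ACTB/GAPDH/POLR2A). Gain or loss fitted bidirectionally against DMSO baseline.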

[12] = read-out: Lipoprotein lipase (LPL), LPL (gene 4023); assay: LTEA_HepaRG_LPL: Life Technologies and Expression Analysis (LTEA) Assay for Lipoprotein lipase (LPL) using HepaRG (AID 2283515)
Summary of the method: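 HepaRG, 48 h exposure, 8-pt half-log dilutions from 100 uM, 0.5% DMSO vehicle, duplicates; qRT-PCR (Fluidigm array) of LPL mRNA vs housekeeping genes; bidirectional curve fit relative to DMSO baseline.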

[13] = read-out: MicroRNA 122 (MIR122), gene 406906; assay: LTEA_HepaRG_MIR122: Life Technologies and Expression Analysis (LTEA) Assay for MicroRNA 122 (MIR122) using HepaRG (AID 2283516); note: the transcript read is the microRNA miR-122
Summary of the method: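 Human liver HepaRG cultures receive test chemicals for 48 h at eight half-log concentrations from 100 uM. Expression is quantified by qRT-PCR with ACTB/GAPDH/POLR2A normalization and fitted bidirectionally against 0.5% DMSO.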

[14] = read-out: matrix metalloproteinase-10 (MMP10), MMP10 (gene 4319); assay: LTEA_HepaRG_MMP10: Life Technologies and Expression Analysis (LTEA) Assay for matrix metalloproteinase-10 (MMP10) using HepaRG (AID 2283517)
Summary of the method: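 Transcript levels come from Fluidigm qRT-PCR normalized to three housekeeping genes, with curves fitted bidirectionally against 0.5% DMSO. Human HepaRG cells were dosed for 48 hours at concentrations up to 100 uM.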

MYC, MYC (gene 4609) = assay: LTEA_HepaRG_MYC: Life Technologies and Expression Analysis (LTEA) Assay for MYC using HepaRG (AID 2283518)
Summary of the method: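 Differentiated human HepaRG cells, plated 48 h then switched to serum-free induction medium, were exposed in duplicate for 48 h to 8-point half-log series up to 100 uM in 0.5% DMSO. MYC mRNA measured by qRT-PCR, normalized to ACTB/GAPDH/POLR2A.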

[15] = read-out: matrix metalloproteinase-3 (MMP3), MMP3 (gene 4314); assay: LTEA_HepaRG_MMP3: Life Technologies and Expression Analysis (LTEA) Assay for matrix metalloproteinase-3 (MMP3) using HepaRG (AID 2283519)
Summary of the method: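 qRT-PCR read-out of MMP3 mRNA (normalised to three housekeeping genes) in HepaRG liver cells after 48 h chemical exposure; 8-point half-log series, top 100 uM, 0.5% DMSO vehicle. Bidirectional curve fitting against DMSO baseline.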

[16] = read-out: Paternally Expressed 10 (PEG10), PEG10 (gene 23089); assay: LTEA_HepaRG_PEG10: Life Technologies and Expression Analysis (LTEA) Assay for Paternally Expressed 10 (PEG10) using HepaRG (AID 2283520);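 for AC50: PEG10 transcript by qRT-PCR normalised to ACTB GAPDH and POLR2A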
Summary of the method: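 Human HepaRG cultures are dosed for 48 h across an eight-point half-log series starting at 100 uM, with 0.5% DMSO as vehicle and baseline. Gain or loss of PEG10 transcript is measured by qRT-PCR and fitted in both directions.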

[17] = read-out: Nuclear factor NF-kappa-B p105 subunit (Homo sapiens) (UniProt P19838); assay: LTEA_HepaRG_NFKB1: Life Technologies and Expression Analysis (LTEA) Assay for Nuclear Factor Kappa B Subunit 1 (NFKB1) using HepaRG (AID 2283521)
Summary of the method: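 NFKB1 transcript was measured by TaqMan qRT-PCR on Fluidigm arrays, normalised to three housekeeping genes and fitted in both directions against 0.5% DMSO. HepaRG cells were dosed in duplicate for 48 h in serum-free induction medium, eight half-log steps from 100 uM.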

[18] = read-out: Insulin-like growth factor-binding protein 1 (IGFBP1), IGFBP1 (gene 3484); assay: LTEA_HepaRG_IGFBP1: Life Technologies and Expression Analysis (LTEA) Assay for Insulin-like growth factor-binding protein 1 (IGFBP1) using HepaRG (AID 2283508)
Summary of the method: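 Differentiated human HepaRG cells in serum-free induction medium were exposed in duplicate for 48 h to eight concentrations, top 100 uM with half-log dilutions, in 0.5% DMSO. Transcript levels came from qRT-PCR normalised to ACTB, GAPDH and POLR2A, fitted bidirectionally against DMSO.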

Measured: AC50

Chain of Nuclear factor NF-kappa-B p105 subunit (Homo sapiens) (P19838 whole entry, looked up): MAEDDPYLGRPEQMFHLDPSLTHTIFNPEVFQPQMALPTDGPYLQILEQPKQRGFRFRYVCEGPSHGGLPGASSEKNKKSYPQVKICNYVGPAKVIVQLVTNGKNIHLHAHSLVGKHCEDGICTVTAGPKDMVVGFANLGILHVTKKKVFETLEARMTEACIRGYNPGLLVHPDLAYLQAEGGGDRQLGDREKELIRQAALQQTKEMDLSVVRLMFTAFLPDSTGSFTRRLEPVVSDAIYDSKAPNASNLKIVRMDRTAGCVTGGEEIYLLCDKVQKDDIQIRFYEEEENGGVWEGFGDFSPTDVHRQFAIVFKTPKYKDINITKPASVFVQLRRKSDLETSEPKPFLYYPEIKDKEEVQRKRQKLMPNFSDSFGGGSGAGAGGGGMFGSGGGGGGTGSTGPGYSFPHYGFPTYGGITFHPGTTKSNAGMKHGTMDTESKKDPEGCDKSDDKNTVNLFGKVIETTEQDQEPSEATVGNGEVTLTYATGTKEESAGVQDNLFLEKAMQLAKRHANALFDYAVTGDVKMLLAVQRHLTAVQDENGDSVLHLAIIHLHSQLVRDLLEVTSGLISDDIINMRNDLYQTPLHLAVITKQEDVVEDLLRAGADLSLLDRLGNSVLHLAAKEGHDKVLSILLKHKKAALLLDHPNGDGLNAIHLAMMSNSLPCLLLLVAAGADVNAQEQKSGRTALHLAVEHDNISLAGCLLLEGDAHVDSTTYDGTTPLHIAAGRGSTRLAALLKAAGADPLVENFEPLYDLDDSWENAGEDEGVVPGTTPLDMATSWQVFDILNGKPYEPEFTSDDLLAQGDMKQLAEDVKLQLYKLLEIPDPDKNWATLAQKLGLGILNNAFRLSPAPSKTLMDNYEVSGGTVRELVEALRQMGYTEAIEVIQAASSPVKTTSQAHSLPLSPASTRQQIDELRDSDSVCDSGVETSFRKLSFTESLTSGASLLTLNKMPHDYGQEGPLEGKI
Chain of Hypoxia-inducible factor 1-alpha (Homo sapiens) (Q16665 whole entry, looked up): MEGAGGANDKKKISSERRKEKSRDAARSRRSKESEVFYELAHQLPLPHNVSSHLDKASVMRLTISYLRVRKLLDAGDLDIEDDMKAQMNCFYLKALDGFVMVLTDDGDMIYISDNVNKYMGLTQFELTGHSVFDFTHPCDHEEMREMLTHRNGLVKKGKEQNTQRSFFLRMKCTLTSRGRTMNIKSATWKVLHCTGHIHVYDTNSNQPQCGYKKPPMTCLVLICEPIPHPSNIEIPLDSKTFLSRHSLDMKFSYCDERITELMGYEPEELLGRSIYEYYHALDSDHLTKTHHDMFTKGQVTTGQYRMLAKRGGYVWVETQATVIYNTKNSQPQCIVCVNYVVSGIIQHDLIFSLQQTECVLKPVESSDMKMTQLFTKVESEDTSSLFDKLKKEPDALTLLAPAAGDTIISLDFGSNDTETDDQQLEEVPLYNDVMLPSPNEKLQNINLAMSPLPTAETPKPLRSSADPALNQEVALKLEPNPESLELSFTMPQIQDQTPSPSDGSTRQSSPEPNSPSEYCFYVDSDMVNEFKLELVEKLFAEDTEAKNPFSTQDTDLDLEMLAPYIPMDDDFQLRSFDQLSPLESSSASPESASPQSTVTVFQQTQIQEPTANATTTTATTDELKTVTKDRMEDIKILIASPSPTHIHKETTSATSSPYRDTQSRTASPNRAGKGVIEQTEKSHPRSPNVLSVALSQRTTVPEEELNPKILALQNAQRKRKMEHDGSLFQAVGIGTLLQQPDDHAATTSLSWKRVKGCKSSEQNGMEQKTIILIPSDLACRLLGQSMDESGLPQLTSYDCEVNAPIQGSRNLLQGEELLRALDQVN

O=C=NCCCCCCN=C=O
not listed: [18]
inactive: all other assays above

COc1ccc2cc(S(=O)(=O)N[C@H](CC(=O)N[C@H](Cc3ccc(CN4[C@H](C)CCC[C@@H]4C)cc3)C(=O)N(C)C(C)C)c3ccc4c(c3)OCO4)ccc2c1
active: [1] 82.6 µM | [2] 75.5 µM | HGF (gene 3082) 19.9 µM | [4] 21.2 µM | [5] 12 µM | [6] 30.9 µM | [7] 82.5 µM | [8] 19.7 µM | [9] 12 µM | [10] 57.8 µM | [12] 24.1 µM | [13] 11.4 µM | [14] 24.3 µM | MYC, MYC (gene 4609) 24.7 µM | [16] 11.5 µM | [17] 31.2 µM
inactive: [3] | [11] | [15]

CC(O)CC(C)(C)O (stereo not drawn)
inactive: all assays above

CCN(Cc1cccnc1)C(=O)c1cccc(Cl)c1[C@]1(C)C(=O)N(Cc2ccc(OC)cc2OC)c2ccc(Cl)cc21
active: [1] 6.92 µM | [3] 21.8 µM | HGF (gene 3082) 21.9 µM | [4] 14.4 µM | [5] 21.2 µM | [18] 17.5 µM | [6] 24.9 µM | [7] 19.9 µM | [8] 15 µM | [9] 27 µM | [11] 19.9 µM | [12] 10.4 µM | [13] 18.1 µM | [14] 17.7 µM | MYC, MYC (gene 4609) 25.3 µM | [16] 10.2 µM | [17] 26.5 µM
inactive: [2] | [10] | [15]

Cc1c2ccccc2c(C)c2c1ccc1ccccc12
inactive: [8] | [10] | [17]
active: [2] 90.9 µM | [3] 52.5 µM | HGF (gene 3082) 63.3 µM | [18] 70.3 µM | [6] 83 µM | [7] 13.5 µM | [9] 13.3 µM | [11] 30.6 µM | [12] 82.5 µM | [13] 66 µM | [14] 79.5 µM | MYC, MYC (gene 4609) 63.7 µM | [15] 11.8 µM | [16] 28.5 µM

CC[C@H](NC(=O)c1cc(F)ccc1NS(=O)(=O)c1cccc2cccnc12)c1ccccc1
active: [1] 12.2 µM | [3] 37.6 µM | [4] 12.4 µM | [7] 38.6 µM | [11] 20.1 µM | [13] 47.8 µM | [16] 19.1 µM
not listed: [5] | [18]
inactive: all other assays above
